High-throughput results: PubChem BioAssay, Broad Institute
miR122 inh = miR-122 sensor activation; Huh7 psiCHECK-miR122 Renilla luciferase sensor, 48 h; activation, % at 12.5 µM; actives 0.14% (n = 340,000); AID 623901;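 active = mean activation of 30% or more, with every replicate also reaching 30%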;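 note: higher luciferase signal means stronger suppression of miR-122 activity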
A number is an active result. The entries come from a sample that favours hits as a whole.

O=P(Nc1ccccc1)(Nc1ccccc1)Oc1ccc(Cl)cc1 was read as miR122 inh inactive.
`O=C1NC(=O)N(CCC2=CCCCC2)C(=O)/C1=C\c1cccs1` gave miR122 inh 33.
CC(=O)OC1(Cc2ccccc2)CN2CCC1c1ccccc12 (centres undefined) was read as miR122 inh 36.
COc1ccc(-c2ccc3c(c2)CN(C(=S)NCCc2ccccc2)Cc2cnnn2-3)cc1 was read as miR122 inh inactive.
Screening Cc1ccc(C(=O)Nc2ccc(Cl)cc2C(=O)c2ccccc2)cc1 returned miR122 inh inactive.
`C[C@@H]1O[C@@H](O[C@H]2C[C@@H](O)[C@]3(CO)[C@H]4[C@H](O)C[C@]5(C)[C@@H](C6COC(=O)C6)CC[C@]5(O)[C@@H]4CC[C@]3(O)C2)[C@H](O)[C@H](O)[C@H]1O` (some centres undefined) gave miR122 inh inactive.
